Results published in PubChem BioAssay (EPA / NIEHS).
Records with an inconclusive call do not appear. Active and inactive are the calls of the source. The calls were made as follows: active = hit-call score of the fitted dose curve at least 0.9, where 1 is the maximum; inconclusive = response in the unintended direction; inactive = score below 0.9.

These compounds were tested against human Vitamin D Receptor (VDR), VDR (gene 7421) (UniProt P11473) (assay: ATG_VDR_TRANS: Attagene TRANS-FACTORIAL HepG2 Assay for human Vitamin D Receptor (VDR) (AID 2283022)).
human Vitamin D Receptor (VDR), VDR (gene 7421), sequence (P11473 whole entry, looked up, the tested form may be a part): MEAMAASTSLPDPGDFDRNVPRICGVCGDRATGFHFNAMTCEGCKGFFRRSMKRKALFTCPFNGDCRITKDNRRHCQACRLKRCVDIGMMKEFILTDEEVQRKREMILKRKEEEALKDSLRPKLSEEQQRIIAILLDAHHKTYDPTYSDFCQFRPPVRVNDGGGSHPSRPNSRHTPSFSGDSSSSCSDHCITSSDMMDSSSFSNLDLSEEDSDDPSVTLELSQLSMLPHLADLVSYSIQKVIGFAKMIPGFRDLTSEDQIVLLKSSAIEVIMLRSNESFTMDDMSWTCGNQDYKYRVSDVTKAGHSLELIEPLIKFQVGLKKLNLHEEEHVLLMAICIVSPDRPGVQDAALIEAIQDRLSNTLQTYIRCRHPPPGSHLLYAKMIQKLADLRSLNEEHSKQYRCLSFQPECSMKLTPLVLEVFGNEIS
Outline: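 HepG2 cells were transiently transfected with GAL4-UAS reporter units and a chimeric VDR-Gal4 construct, then dosed for 24 hours. Reporter mRNA was quantified by RT-PCR, fluorescent labeling, HpaI digestion and capillary electrophoresis; gain of signal analysed vs DMSO.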

outcome, inactive:
C=CC(=O)NCOCC(C)C
CC(=O)OCCOC(C)=O
Nc1ccc(S(=O)(=O)O)c(N)c1
COc1ccc(Cl)cc1C
CCC(C)(O)CCC=C(C)C (centres undefined)
CCCC(C)C=O (centres undefined)
c1cc(C(c2ccc(OCC3CO3)cc2)c2ccc(OCC3CO3)cc2)ccc1OCC1CO1 (centres undefined)
NCCCCCCN
CO[Si](CCCn1c(=O)n(CCC[Si](OC)(OC)OC)c(=O)n(CCC[Si](OC)(OC)OC)c1=O)(OC)OC
COC(=O)OC
CCC(C)CCCC(C)(C)O (centres undefined)
C[C@H]1C[C@H]2[C@@H]3CCC4=CC(=O)C=C[C@]4(C)[C@@]3(F)[C@@H](O)C[C@]2(C)[C@@]1(O)C(=O)COP(=O)(O)O
CCCCCCCCCCCCCC(=O)O
c1ccc(CCCc2ccccn2)cc1
CC(=O)C=CC1=C(C)CCCC1(C)C
CC(C)(C)NC(N)=O
Fc1c(F)c(F)c(Br)c(F)c1F
O=C1NC(=O)c2ccccc21
CC(C)C[C@H]1C(=O)N2CCC[C@H]2[C@]2(O)O[C@](NC(=O)[C@@H]3C=C4c5cccc6[nH]c(Br)c(c56)C[C@H]4N(C)C3)(C(C)C)C(=O)N12
O=C(O)COCCN1CCN(C(c2ccccc2)c2ccc(Cl)cc2)CC1 (centres undefined)
O=C1CCc2ccccc2O1
ClCCCl
OC1C(O)C(O)C(O)C(O)C1O (centres undefined)
C=C(C)C(=O)NCCCN(C)C
CC(C)=CCO
COC(C)CCO (centres undefined)
CC1=CC(=O)NS(=O)(=O)O1
NCCCN1CCOCC1
Cc1ccccc1C=O
CC(C)=CCC/C(C)=C/COC=O
CC(C)=CCCC(C)CC=O (centres undefined)
O=Cc1ccc(Cl)c([N+](=O)[O-])c1
Nc1cccc(S(=O)(=O)c2cccc(N)c2)c1
CCC(=O)OCCC(C)CCC=C(C)C (centres undefined)
COc1cccc(OC)c1
CCC(=O)/C=C/C1C(C)=CCCC1(C)C (centres undefined)
O=C1c2ccccc2C(=O)N1SC1CCCCC1
O=[N+]([O-])c1ccc(Nc2ccc(Nc3ccccc3)c(S(=O)(=O)O)c2)c([N+](=O)[O-])c1
COC(=O)C1=C(C)NC(C)=C(C(=O)OCCN(C)Cc2ccccc2)C1c1cccc([N+](=O)[O-])c1 (centres undefined)
